From PubChem
Sampled rows, rich in hits. Any-hit rate of the full collection: about 19%.
ELG1 DNA repair = ELG1-dependent DNA repair inhibition | AID 504467 | Potency, µM (highest dose often 46.1 µM), inactives show at the top dose activity change, negative = inhibition, most hits filed as inhibitors | actives 2.3% (n = 330,000) | HEK293T ELG1-luciferase reporter, luminescence, 16 h; DNA damage induced by 5-fluorouridine; further: potency means the concentration at half of the fitted maximal effect; nearly all actives have a fitted effect of over 55% in size
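DMSO vehicle served as the neutral condition. Each well held 2,000 cells given 5-fluorouridine plus compound; after 16 hr at 37 °C/5% CO2, ONE-Glo was added and luciferase measured 30 min later.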
IL1B secr inh = inhibitors of inflammasome signaling (IL-1 beta secretion) | THP-1 LPS/ATP IL-1B secretion, AlphaLISA, 16 h; stronger effect = lower value | activity change, % at 57.5 µM | actives 4.7% (n = 360,000) | AID 743279; in the data active means activity change below about -50%; inconclusive means mostly about -30% to -49%
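Secreted IL-1B measured by AlphaLISA bead assay after 16 h compound exposure of THP-1 cells; compounds (final up to 57.5 uM) added 1 h before LPS (250 ng/mL) and ATP (1.25 mM) stimulation; lower signal means less secretion.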
DT40 TDP1 CPT = growth inhibition of DT40 Tdp1-/-;hTDP1 cells with camptothecin (screen for TDP1 inhibitors) | chicken DT40 Tdp1-/-;hTDP1 cells + 20 nM CPT, ATP luminescence, 48 h | Potency, µM (top dose mostly 46.2 µM), without a hit: top-dose activity change, negative = growth inhibition, actives largely listed as inhibitors | actives 12% (n = 420,000) | AID 686979; further: potency means the concentration at half of the fitted maximal effect; nearly all actives have a fitted effect of over 55% in size
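Chicken DT40 Tdp1-/- cells stably complemented with human TDP1 were seeded at 400 cells/well in medium containing 20 nM camptothecin, exposed to pin-transferred compounds, and grown at 37 °C for at least 48 hr. Viability was read as ATP luminescence.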
TDP1 block = TDP1 (human) enzyme inhibition; Potency, µM (top dose mostly 130 µM), for inactives: at the highest dose activity change, negative = inhibition, actives largely listed as inhibitors; recombinant TDP1, AlphaScreen DNA substrate cleavage; actives 0.28% (n = 350,000); Q9NUW8; further: potency means the concentration at half of the fitted maximal effect; nearly all actives have a fitted effect of over 40% in size
Target sequence (Q9NUW8 whole entry, looked up): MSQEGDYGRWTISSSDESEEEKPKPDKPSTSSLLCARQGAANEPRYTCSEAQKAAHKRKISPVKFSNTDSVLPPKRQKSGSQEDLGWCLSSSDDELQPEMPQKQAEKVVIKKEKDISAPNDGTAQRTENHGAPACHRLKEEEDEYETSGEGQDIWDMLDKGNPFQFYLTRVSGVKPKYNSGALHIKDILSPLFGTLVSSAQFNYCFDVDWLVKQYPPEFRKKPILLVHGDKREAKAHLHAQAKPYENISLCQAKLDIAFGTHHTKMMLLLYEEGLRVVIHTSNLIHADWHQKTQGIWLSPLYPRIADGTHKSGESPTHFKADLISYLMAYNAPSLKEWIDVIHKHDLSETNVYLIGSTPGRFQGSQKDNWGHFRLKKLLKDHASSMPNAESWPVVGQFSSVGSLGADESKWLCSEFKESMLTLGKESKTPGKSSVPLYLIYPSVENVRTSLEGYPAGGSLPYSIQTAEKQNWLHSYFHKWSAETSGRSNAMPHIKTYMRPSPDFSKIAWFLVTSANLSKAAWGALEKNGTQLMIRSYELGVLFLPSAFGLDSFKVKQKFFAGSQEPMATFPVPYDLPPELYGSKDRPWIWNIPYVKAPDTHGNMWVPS
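Compounds were preincubated with Tdp1 (1 nM final) for 15 min at room temperature before substrate (15 nM final) started a 5 min reaction; beads (10 ug/ml final) were then added for 10 min before AlphaScreen detection.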
Giardia kill = Giardia lamblia killing; activity change, % at 7.66 µM, hits read low; Giardia lamblia trophozoite viability; actives 0.15% (n = 340,000); in the data active means activity change below about -80%; inconclusive means between about -30% and that limit;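 further: parasites exposed to compound for two days anaerobically before the ATP read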
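Trophozoites 100 cells/well + cpd; 48 hrs, 37 deg C, anaerobic. ATPLite 1-Step added, 15-30 min RT, luminescence read (ATP-based viability).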
TDP1 cell noCPT = qHTS for Inhibitors of human tyrosyl-DNA phosphodiesterase 1 (TDP1): qHTS in cells in absence of CPT; DT40 Tdp1-/- hTDP1 cells, no CPT, ATP luminescence, 48 h; Potency, µM (doses to about 46.2 µM), without a hit: at the top dose activity change, negative = growth inhibition, usual class: inhibitors; actives 15% (n = 420,000); AID 686978, 2013; further: potency means the concentration at half of the fitted maximal effect; nearly all actives have a fitted effect of over 55% in size
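Chicken DT40 Tdp1-/- cells complemented with human TDP1, screened without camptothecin (DMSO vehicle only), 400 cells/well. Compounds pin-transferred, cells incubated at 37 °C for at least 48 hr. Growth read as ATP-dependent luminescence (CellTiter-Glo, 30 min at RT).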
Starred values were filed as active, the others as inactive; [ ] = dose if it differs, or a comment. Unless noted, the call rests on the fitted dose curve; in most records, active means well fitted curve in the direction sought with a large enough effect; inconclusive means small, poorly fitted or top-dose-only effect, or another doubt; inactive means no such curve, though single readings can be large; an effect the other way counts as inactive or inconclusive. On the % scale 0 is the no-effect control and ±100 the full control effect.

How did COC(=O)c1ccc(C2/C(=C(/O)c3ccc4c(c3)CC(C)O4)C(=O)C(=O)N2Cc2ccncc2)cc1 (configuration not stated) do in these assays?
ELG1 DNA repair: 13.1%; IL1B secr inh: 6.1; DT40 TDP1 CPT: -18.7%; TDP1 block: 7.7%; Giardia kill: 17.8; TDP1 cell noCPT: 28.3%

What do the screens show for `CC(C)(C)CNC(=O)C1(C)CCN1C(=O)c1ccccc1CCc1ccccc1` (configuration not stated)?
IL1B secr inh: -17.7; DT40 TDP1 CPT: 20.6µM*; TDP1 cell noCPT: 16.4µM*

What do the screens show for `COC(=O)C1CCN(C(=O)COC(=O)CSc2ccc(C(N)=O)cc2[N+](=O)[O-])CC1`?
ELG1 DNA repair: 21.6%; IL1B secr inh: 21.8; DT40 TDP1 CPT: 12.4%; TDP1 block: 0.1%; Giardia kill: 10.8; TDP1 cell noCPT: -2.9%

How did CC(=O)Nc1ccc(N2CCN(c3ccc(C(F)(F)F)cn3)CC2)nc1 do in these assays?
ELG1 DNA repair: -26.9%; IL1B secr inh: 18.3; DT40 TDP1 CPT: inconclusive; TDP1 block: 5.1%; Giardia kill: 7.5; TDP1 cell noCPT: inconclusive

How did Cn1cnnc1SCC(=O)N1CCC(Cc2ccccc2)CC1 do in these assays?
ELG1 DNA repair: -0.6%; IL1B secr inh: -0.9; DT40 TDP1 CPT: inconclusive; TDP1 block: 4.2%; Giardia kill: -4.0; TDP1 cell noCPT: 18.4µM*

Results for COc1ccc(N(CC(=O)N/N=C/c2ccc3c(c2)OCO3)S(=O)(=O)c2ccccc2)cc1 ?
ELG1 DNA repair: 9.9%; TDP1 block: -2.6%

How did COc1ccc(OC)c(-c2csc(NC(=O)C3=NN(c4ccccc4)C(=O)CC3)n2)c1 do in these assays?
ELG1 DNA repair: inconclusive; IL1B secr inh: 52.2; DT40 TDP1 CPT: -22.6%; TDP1 block: 5.1%; Giardia kill: -2.0; TDP1 cell noCPT: 20.6µM*

Results for CC(C(=O)N1CCCCC1)n1ncn2cccc2c1=O (configuration not stated) ?
ELG1 DNA repair: 3.1%; IL1B secr inh: 5.8; DT40 TDP1 CPT: -2.6%; TDP1 block: 4.5%[56.1 µM]; Giardia kill: -4.4; TDP1 cell noCPT: 6.1%

What do the screens show for `O=C(Nc1ccc(Cl)cc1C(F)(F)F)C(Sc1nnc(-c2cccs2)o1)c1ccccc1` (configuration not stated)?
ELG1 DNA repair: -21.7%; IL1B secr inh: -12.1; DT40 TDP1 CPT: inconclusive; TDP1 block: 5.5%; Giardia kill: 4.1; TDP1 cell noCPT: 20.6µM*

What do the screens show for `COc1ccc(N(Cc2ccccc2)N=O)cc1`?
ELG1 DNA repair: inconclusive; IL1B secr inh: -9.1; DT40 TDP1 CPT: 8.7%; Giardia kill: 16.5; TDP1 cell noCPT: -23.1%

Results for Cn1cc(SCC(=O)N2CCN(c3ccccc3)CC2)c2ccccc21 ?
ELG1 DNA repair: -10.4%; IL1B secr inh: -1.5; DT40 TDP1 CPT: 20.6µM*; TDP1 block: 7.8%; Giardia kill: 6.9; TDP1 cell noCPT: inconclusive

How did COc1ccc(Br)cc1/C=N/NC(=O)C[n+]1ccccc1 do in these assays?
ELG1 DNA repair: -21.8%; IL1B secr inh: 27.7; DT40 TDP1 CPT: 18.4µM*; Giardia kill: -16.1; TDP1 cell noCPT: 13µM*

How did Cc1ccc(OCCCN(C)C)c(Br)c1 do in these assays?
ELG1 DNA repair: 2.6%; IL1B secr inh: -1.0; DT40 TDP1 CPT: -24.9%; TDP1 block: -3.4%; Giardia kill: -18.8; TDP1 cell noCPT: -22.2%

Results for CN(C#N)c1nc(Cl)nc(Nc2cccc(Cl)c2)n1 ?
ELG1 DNA repair: -0.9%; IL1B secr inh: -90.7*; DT40 TDP1 CPT: inconclusive; TDP1 block: 7.9%; Giardia kill: 17.1; TDP1 cell noCPT: inconclusive

Results for O=C(Cc1ccc(Cl)cc1)Nc1cc(S(=O)(=O)N2CCOCC2)ccc1N1CCCC1 ?
ELG1 DNA repair: -4.7%; IL1B secr inh: -10.0; DT40 TDP1 CPT: -29.9%; TDP1 block: -1.8%; Giardia kill: 28.3; TDP1 cell noCPT: inconclusive
